The source made the active and inactive calls.
Assay: growth modulation of vineyard yeast isolate – strain RM11-1a, OD600, basal, 24 h, primary screen (AID 1177);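 note: cultures grown under basal conditions with no added stressor; test concentration not given here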
Settings: S. cerevisiae RM11-1a growth, OD600, 24 h; higher = more signal, called active from +8 up or from −8 down

Row | Compound | z-score
1 | COC(=O)[C@@]1(Cc2ccc(OC)cc2)[C@H]2c3cc(C(=O)N4CCCC4)n(CCc4ccccn4)c3C[C@H]2CN1C(=O)c1ccccc1 | 0.664 (inactive)
2 | CC(=O)N1Cc2ccccc2C[C@@]2(N=C(c3ccc(OCCCO)cc3)O[C@H]2c2ccccc2)C1=O | 0.372 (inactive)
3 | CC(C)NC(=O)[C@@]1(c2ccc([N+](=O)[O-])cc2)CC(=O)N(C(C)C)[C@@H]1c1ccc(CO)cc1 | -1.58 (inactive)
4 | CC(C)C(O)C1C=CC2C(=O)N(C)C(=O)C2N1N1CCCCC1 (stereo not given) | 0.0471 (inactive)
5 | CCCC[C@@H]1C[C@H]1[C@@H](NC(=O)c1ccccc1)c1ccccc1 | 0.601 (inactive)
6 | CCN(CC)c1ccc(N2CC=CC34O[C@@H]5/C=C\CCCOC(=O)C5[C@H]3C(=O)N(CCCO)[C@@H]4C2=O)cc1 (stereo not given in full) | -0.767 (inactive)
7 | COc1ccc(C(O)C2C=CC3C(=O)N(c4ccccc4)C(=O)C3N2Nc2ccccc2)c2ccccc12 (stereo not given) | 0.163 (inactive)
8 | O=[N+]([O-])c1ccc(C[n+]2ccc(CCCO)cc2)o1 | 0.379 (inactive)
9 | C[N+](C)(C)CCCCNC(=O)[C@H]1C[C@H]2C(=O)N3CCC[C@H]3C(=O)N2[C@H]1c1ccc(O)cc1 | 0.266 (inactive)
10 | COCCOC(=O)N1C(=O)[C@@]2(c3ccccc31)[C@H](C(=O)N1CCCCCCC1)[C@H]1C(=O)O[C@H](c3ccccc3)[C@H](c3ccccc3)N1[C@@H]2c1ccccc1OCCO | 1.79 (inactive)
11 | C=CCC(OC(C)=O)[C@@H]1[C@@H](N(Cc2ccc(-c3ccccc3)cc2)C(=O)c2ccc(C)cc2)c2cc(OCCCO)ccc2N1C(=O)Cc1ccc(OC)cc1 (stereo not given in full) | -1.65 (inactive)
12 | COC(=O)[C@@]1(Cc2ccc(OC)cc2)[C@H]2c3cc(C(=O)N4CCCC4)n(C[C@H](O)CO)c3C[C@H]2CN1C(=O)c1ccccc1 | 1.04 (inactive)
13 | O=C1O[C@H](c2ccccc2)[C@H](c2ccccc2)N2[C@H]1[C@@H](C(=O)NC[C@H](O)c1ccccc1)[C@]1(C(=O)Nc3ccc(C#CC4=CCCCC4)cc31)[C@H]2c1ccc(O)cc1 | 1.62 (inactive)
14 | COc1ccc([Si](C)(C)[C@@H]2[C@@H](CCO)O[C@]3(C(=O)N(Cc4ccccc4)c4ccc(N(C=O)c5ccccc5)cc43)[C@H]2C)cc1 | 5.4 (inactive)
15 | COc1cc(NN2C(C(O)c3ccccc3)C=CC3C(=O)N(c4ccccc4)C(=O)C32)cc(OC)c1OC (stereo not given) | 0.0729 (inactive)
16 | CN(C)CCCCNC(=O)[C@@H]1C[C@@H]2C(=O)N[C@@H](CCCCN)C(=O)N2[C@@H]1c1cccc(OCCO)c1 | -0.147 (inactive)
17 | COc1c(C)cc(-c2cc3c(c(-c4ccccc4)n2)[Si](C(C)C)(C(C)C)O[C@H]3c2ccccc2)cc1C | -1.33 (inactive)
18 | [N-]=[N+]=NCc1ccccc1C[C@]1(C(=O)NCc2ccccc2)COC(c2ccc(OCCCO)cc2)=N1 | 3.06 (inactive)

Row | Compound | z-score
19 | C=CCOC(=O)[C@@H]1[C@H]2C(=O)O[C@H](c3ccccc3)[C@H](c3ccccc3)N2[C@H](c2ccc(OCCOC(=O)[C@H]3C[C@H]4C(=O)N[C@@H](CCCC[N+](C)(C)C)C(=O)N4[C@H]3c3cccc(OCCO)c3)cc2)[C@@]12C(=O)Nc1ccc(I)cc12 | 1.12 (inactive)
20 | O=C1OCC=C[C@H]2OC34C=CCN(c5ccc(Cl)cc5)C(=O)[C@H]3N(CCCO)C(=O)[C@@H]4[C@@H]12 (stereo not given in full) | 0.123 (inactive)
21 | O=c1cccc(-c2ccccc2)o1 | 0.434 (inactive)
22 | C=C(COC)C(=O)CC[C@H](OC(=O)c1cccnc1)c1ccccc1OCCO | -0.511 (inactive)
23 | CCCCCN1CC=CC23O[C@@H]4C=CCCOC(=O)C4[C@H]2C(=O)N(CCCO)[C@@H]3C1=O (stereo not given in full) | -0.126 (inactive)
24 | CCN(CC)c1ccc(N2CC=CC34O[C@@H]5C=CCOC(=O)[C@@H]5[C@H]3C(=O)N(CCCCCO)[C@@H]4C2=O)cc1 (stereo not given in full) | -0.272 (inactive)
25 | C#C[C@H]1Oc2ccccc2S(=O)(=O)N2CCC[C@@H]12 | -0.0887 (inactive)
26 | O=C1C2C=CC(C(O)c3ccc(B(O)O)cc3)N(Nc3ccc([N+](=O)[O-])cc3)C2C(=O)N1c1ccccc1 (stereo not given) | -22.9 (active)
27 | O=C1OCCC/C=C\[C@H]2OC34C=CCN(CCN5CCOCC5)C(=O)[C@H]3N(CCO)C(=O)[C@@H]4C12 (stereo not given in full) | 1.05 (inactive)
28 | CC(=O)n1cc(C(O)C2C=CC3C(=O)N(c4ccccc4)C(=O)C3N2Nc2ccc(C#N)cc2)c2ccccc21 (stereo not given) | -0.129 (inactive)
29 | COc1ccc(C(=O)Nc2cccc(CN3C(=O)[C@@]4(O[C@@H](CCn5cc([C@H](O)c6ccccc6)nn5)[C@H]([Si](C)(C)c5ccc(OC)cc5)[C@H]4C)c4ccccc43)c2)cc1 | 0.588 (inactive)
30 | COC(=O)[C@@]1(Cc2ccc(F)cc2)[C@H]2c3cc(C(=O)N4CCCC4)n(CCc4ccc(OC)c(Br)c4)c3C[C@H]2CN1C(=O)c1ccccc1 | 0.264 (inactive)
31 | CC(C)N1C(=O)c2ccccc2[C@](C)(C(=O)NC2CC2)[C@@H]1c1ccc(CO)cc1 | 0.382 (inactive)
32 | CCCNC(=O)[C@@]1(C)c2ccccc2C(=O)N(Cc2ccc(OC(F)(F)F)cc2)[C@H]1c1ccc(CO)cc1 | -0.277 (inactive)
33 | C=CCC(OC(C)=O)[C@@H]1[C@@H](N(Cc2ccc(-c3cccc(C(F)(F)F)c3)o2)C(=O)Cc2ccc(OC)cc2)c2cc(OCCCO)ccc2N1C(=O)Cc1ccc(OC)cc1 (stereo not given in full) | -1.08 (inactive)
34 | COC(=O)[C@@]1(Cc2ccccc2)[C@H]2c3cc(C(=O)N(C)C)n(Cc4cc(F)c(F)c(F)c4)c3C[C@H]2CN1C(=O)c1ccccc1 | 0.968 (inactive)
35 | C=C(C)[C@@H]1CC=C(C(O)C2C=CC3C(=O)N(Cc4ccccc4)C(=O)C3N2n2cnnc2)CC1 (stereo not given in full) | -0.616 (inactive)
